Experiment [1] is described as follows: NCI Yeast Anticancer Drug Screen. Data for the rad50 strain (AID 155).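 Also: 0% = growth of vehicle-only cultures of the same strain.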 The settings on record: S. cerevisiae rad50 strain growth inhibition, hits give high values. The essentials: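 Yeast carrying a defined DNA repair defect were exposed to test compounds, and growth was compared with vehicle-treated controls to give percent inhibition.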
Experiment [2] in a line: NCI Yeast Anticancer Drug Screen. Data for the mec2-1 strain (AID 157). The settings on record: S. cerevisiae mec2-1 strain, hits give high values. The essentials: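 Yeast mec2-1 mutant treated with compound. Readout: growth inhibition vs vehicle controls.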
The nature of experiment [3]: NCI Yeast Anticancer Drug Screen. Data for the sgs1 mgt1 strain (AID 161).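 Also: 0% = growth of cultures given vehicle only.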 The settings on record: S. cerevisiae sgs1 mgt1 strain, hits give high values. The essentials: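 Read-out: growth inhibition vs vehicle controls. Cells: mutant yeast strain deficient in DNA damage repair.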
A short description of experiment [4]: NCI Yeast Anticancer Drug Screen. Data for the cln2 rad14 strain (AID 165).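 Also: 0% = growth equal to vehicle treated cultures.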 The conditions noted are these: S. cerevisiae cln2 rad14 strain, hits give high values. An outline of the steps: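 cln2 rad14 yeast strain; compound exposure; growth inhibition read vs vehicle controls.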
Experiment [5] in a line: NCI Yeast Anticancer Drug Screen. Data for the bub3 strain (AID 167). The conditions noted are these: S. cerevisiae bub3 mutant strain, hits give high values. The essentials:
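Compounds were applied to a genetically altered yeast strain carrying a cell-cycle control defect. Growth inhibition was scored against vehicle-treated controls.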

Experiment [6] in a line: NCI Yeast Anticancer Drug Screen. Data for the mlh1 rad18 strain (AID 175). The conditions noted are these: S. cerevisiae mlh1 rad18 strain growth inhibition, hits give high values. An outline of the steps: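 Yeast w/ defined DNA-repair lesions; compound exposure; growth vs vehicle controls → % inhibition.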
[7] abbreviates: at 5.0 µM (retest, dose inferred, filed as 0.5).
Where [8] appears, read: at 50.0 µM (retest, dose inferred, filed as 5.0).

Molecules are shown by their SMILES. Compounds without any hit were thinned out: in the full panel of roughly 79,000, 15% have a hit. A number with no mark means an inactive call. The source made the active and inactive calls. Rule as the data show it: active = growth inhibition above about 70%; inactive = the rest.

On to `NC(=O)c1cc([N+](=O)[O-])c(Cl)c([N+](=O)[O-])c1`, for which the growth inhibition in experiment [1] (setting [7]) was 50%; in experiment [1] (setting [8]), 89% (active); in experiment [1] (at 50.0 µM), 88.2% (active); in experiment [2] (setting [7]), 62%; in experiment [2] (setting [8]), 84% (active); in experiment [2] (at 50.0 µM) it was 86.3% (active). Besides, the growth inhibition in experiment [3] (setting [7]) is 38%; in experiment [3] (setting [8]), 98% (active); in experiment [3] (at 50.0 µM) it was 89% (active); in experiment [4] (setting [7]), 36%; in experiment [4] (setting [8]) it was 97% (active); in experiment [4] (at 50.0 µM) it was 56.5%. The growth inhibition in experiment [5] (setting [7]) was 49%; in experiment [5] (setting [8]), 97% (active); in experiment [5] (at 50.0 µM), 88.5% (active); in experiment [6] (setting [7]) it was 57%; in experiment [6] (setting [8]), 85% (active); in experiment [6] (at 50.0 µM) it was 88.7% (active).

Consider `O=[N+]([O-])/C=C/c1cccc(F)c1`, for which the growth inhibition is 40% in experiment [1] (setting [7]); 99% (active) in experiment [1] (setting [8]); 99.5% (active) in experiment [1] (at 50.0 µM); 30% in experiment [2] (setting [7]); 99% (active) in experiment [2] (setting [8]); 99.7% (active) in experiment [2] (at 50.0 µM). Also, the growth inhibition is 29% in experiment [3] (setting [7]); 99% (active) in experiment [3] (setting [8]); 99.6% (active) in experiment [3] (at 50.0 µM); 10% in experiment [4] (setting [7]); 99% (active) in experiment [4] (setting [8]); 99.3% (active) in experiment [4] (at 50.0 µM). Moreover, the growth inhibition in experiment [5] (setting [7]) was 18%; in experiment [5] (setting [8]) it was 98% (active); in experiment [5] (at 50.0 µM), 99.5% (active); in experiment [6] (setting [7]), 59%; in experiment [6] (setting [8]), 99% (active); in experiment [6] (at 50.0 µM), 99.4% (active).

As for `O=[As]c1cccc2ccccc12` (stereo not given), the growth inhibition was 99% (active) in experiment [1] (setting [7]); 99% (active) in experiment [1] (setting [8]); 99.3% (active) in experiment [1] (at 50.0 µM); 100% (active) in experiment [2] (setting [7]); 100% (active) in experiment [2] (setting [8]); 99.6% (active) in experiment [2] (at 50.0 µM). Moreover, the growth inhibition was 99% (active) in experiment [3] (setting [7]); 99% (active) in experiment [3] (setting [8]); 99.7% (active) in experiment [3] (at 50.0 µM); 100% (active) in experiment [4] (setting [7]); 99% (active) in experiment [4] (setting [8]); 99.2% (active) in experiment [4] (at 50.0 µM). The growth inhibition is 99% (active) in experiment [5] (setting [7]); 99% (active) in experiment [5] (setting [8]); 99.3% (active) in experiment [5] (at 50.0 µM); 99% (active) in experiment [6] (setting [7]); 99% (active) in experiment [6] (setting [8]); 99.3% (active) in experiment [6] (at 50.0 µM).

Regarding `CN(CCCl)Cc1ccc(OCc2ccccc2)c(OCc2ccccc2)c1`, the growth inhibition is 2% in experiment [1] (setting [7]); 98% (active) in experiment [1] (setting [8]); 99.7% (active) in experiment [1] (at 50.0 µM); -20% in experiment [2] (setting [7]); 99% (active) in experiment [2] (setting [8]); 99.6% (active) in experiment [2] (at 50.0 µM). The growth inhibition in experiment [3] (setting [7]) was 0%; in experiment [3] (setting [8]), 99% (active); in experiment [3] (at 50.0 µM), 99.7% (active); in experiment [4] (setting [7]), 8%; in experiment [4] (setting [8]) it was 98% (active); in experiment [4] (at 50.0 µM), 98.1% (active). In addition, the growth inhibition is 0% in experiment [5] (setting [7]); 99% (active) in experiment [5] (setting [8]); 99.4% (active) in experiment [5] (at 50.0 µM); 3% in experiment [6] (setting [7]); 99% (active) in experiment [6] (setting [8]); 99.6% (active) in experiment [6] (at 50.0 µM).

For the molecule `O=C(Nc1n[c]([Hg][Cl])[c]([Hg][Cl])s1)OCc1ccccc1`, the growth inhibition is 99% (active) in experiment [1] (setting [7]); 98% (active) in experiment [1] (setting [8]); 99% (active) in experiment [1] (at 50.0 µM); 99% (active) in experiment [2] (setting [7]); 99% (active) in experiment [2] (setting [8]); 99.5% (active) in experiment [2] (at 50.0 µM). The growth inhibition was 98% (active) in experiment [3] (setting [7]); 99% (active) in experiment [3] (setting [8]); 99.3% (active) in experiment [3] (at 50.0 µM); 34% in experiment [4] (setting [7]); 99% (active) in experiment [4] (setting [8]); 98.9% (active) in experiment [4] (at 50.0 µM). The growth inhibition was 100% (active) in experiment [5] (setting [7]); 99% (active) in experiment [5] (setting [8]); 99.2% (active) in experiment [5] (at 50.0 µM); 99% (active) in experiment [6] (setting [7]); 98% (active) in experiment [6] (setting [8]); 98.9% (active) in experiment [6] (at 50.0 µM).

The values above are taken from PubChem BioAssay (NCI).
